In all, about 320,000 compounds went through this assay and about 8,000 (2.5%) were called active. The full list was thinned out, with actives kept by preference. Values without a mark were called inactive. Cut-off read from the data, not from the text of the source: active = activation above about 47%; inactive = the rest.

The target of this experiment is Aryl hydrocarbon receptor (Homo sapiens) (UniProt P35869). Put plainly: AHR activators, primary screen, cell-based, luminescence, luciferase reporter, human (AID 2796).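 Note: 0% = vehicle wells and 100% = reference agonist.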 As to conditions: AHR-responsive luciferase reporter cells, at 5 µM, stronger effect = higher value. (In general: Reporter assays use an easily measured gene product as a stand-in for the process of interest.)
Sequence of Aryl hydrocarbon receptor (Homo sapiens) (P35869 whole entry, looked up): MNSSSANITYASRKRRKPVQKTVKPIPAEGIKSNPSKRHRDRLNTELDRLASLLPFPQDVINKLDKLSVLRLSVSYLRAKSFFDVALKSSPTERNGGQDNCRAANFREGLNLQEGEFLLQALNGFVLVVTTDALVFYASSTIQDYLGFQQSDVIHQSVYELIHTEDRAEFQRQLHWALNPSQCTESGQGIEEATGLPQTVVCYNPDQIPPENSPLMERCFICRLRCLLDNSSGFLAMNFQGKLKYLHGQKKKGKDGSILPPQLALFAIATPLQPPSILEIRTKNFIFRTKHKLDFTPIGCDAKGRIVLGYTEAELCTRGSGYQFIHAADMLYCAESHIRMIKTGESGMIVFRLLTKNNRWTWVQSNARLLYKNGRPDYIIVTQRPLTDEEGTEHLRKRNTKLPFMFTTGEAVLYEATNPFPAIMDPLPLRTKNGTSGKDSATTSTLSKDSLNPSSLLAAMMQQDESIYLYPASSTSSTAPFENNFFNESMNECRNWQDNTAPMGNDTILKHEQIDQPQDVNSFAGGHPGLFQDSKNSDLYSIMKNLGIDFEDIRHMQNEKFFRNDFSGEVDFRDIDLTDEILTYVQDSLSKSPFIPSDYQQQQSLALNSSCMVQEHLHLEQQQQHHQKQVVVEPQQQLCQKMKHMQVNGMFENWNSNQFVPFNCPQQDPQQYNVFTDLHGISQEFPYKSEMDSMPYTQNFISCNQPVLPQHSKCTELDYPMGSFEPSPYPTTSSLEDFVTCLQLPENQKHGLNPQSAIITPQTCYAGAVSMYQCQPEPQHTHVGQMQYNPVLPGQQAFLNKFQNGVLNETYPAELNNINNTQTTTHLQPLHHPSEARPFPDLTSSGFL
Regarding `Cc1ccc(N2C(=O)N3[C@@H]4c5ccccc5OC[C@@H]4[C@@H](c4ccccc4)[C@@]3(C)C2=O)cc1`, the activation is 0.11%.

As to `CC(=O)NCC(=O)N(C)C(C(=O)Nc1ccc2c(c1)OCCO2)c1ccccc1` (configuration not stated), the activation was 15%.

Take `O=C1/C(=C\Nc2ccccc2)CCN1c1ncccn1`: the activation is 66.5% (active).

In the case of `Cc1cc(=O)[nH]c(N/N=C/c2ccc3c(c2)OCCO3)n1`, the activation was 14.6%.

Turning to `COc1ccc(NC(=O)c2ccco2)cc1NC(=O)c1ccc(C#N)cc1F`, the activation was 96.2% (active).

As to `COc1ccc(C2NC(=O)c3ccccc3N2)cc1` (configuration not stated), the activation was 102% (active).

`CCc1noc(C)c1C(=O)Nc1nc2ccc(OC)cc2s1`: the activation was 1.93%.

Take `CCC(CC)c1nnc(NC(=O)/C=C/c2ccco2)s1`: the activation was 46.2%.

`COc1ccc2c(C)cc(SCC(=O)NCC3CCCO3)nc2c1` (configuration not stated): the activation was 17.6%.

Take `Cc1cc(=O)oc2cc(OCC(=O)Nc3nnc(C4CC4)s3)ccc12`: the activation is 9.3%.

`CC1CC(=O)Nc2ccccc2N1C(=O)COc1ccc2cc(Br)ccc2c1` (configuration not stated): the activation is 2.14%.

Take `CCN(CC)P(=O)(C(NC(=O)OC)C(F)(F)C(F)(F)C(F)(F)C(F)F)N(CC)CC` (configuration not stated): the activation was -0.37%.

For `CN(C)C1=NC[C@H](Cc2ccccc2)N1CCc1ccc(F)cc1`, the activation is 5.16%.

Consider `C(=N/Nc1cc(N2CCOCC2)nc(N2CCOCC2)n1)/c1ccccc1`, for which the activation is -0.44%.

Turning to `CC(C)(C)Nc1c(N)c(=O)oc2ccccc12`, the activation was -0.9%.

`Cc1nn(C)cc1C(=O)NNC(=S)Nc1ccc(Cl)cc1`: the activation is 29.1%.

As to `Cc1nn(-c2ccccc2)c(=O)c2noc(C)c12`, the activation was -0.28%.

Consider `CCCNC(=O)COc1coc(CN2CCN(Cc3ccccc3)CC2)cc1=O`, for which the activation is 1.71%.

On to `COCCSc1nnc(NC(=O)c2cc(OC)c(OC)cc2[N+](=O)[O-])s1`, for which the activation is 1.43%.

With `O=C(Cc1ccccc1)N/N=C/c1ccc(Cl)cc1Cl`, the activation is 1.3%.

In the case of `CC(C)(C)Oc1ccccc1Nc1nc(NCCO)nc(N2CCCC2)n1`, the activation was 53.9% (active).

With `CCOC(=O)c1cccc(NC(=O)C2CCN(c3ncnc4c3nc3n4CCCCC3)CC2)c1`, the activation is 2.44%.

With `CCCNC(=O)N1CCC(c2ccc3c(c2)OCO3)CC1`, the activation is 1.31%.

As for `CC(C)CNS(=O)(=O)c1ccc(C(=O)Nc2ccc3c(c2)OCO3)cc1`, the activation was 9.22%.

For the molecule `O=C(CCCCCN1C(=O)c2cccc3cccc(c23)C1=O)NCc1ccco1`, the activation was 76.8% (active).

Regarding `COc1ccc(CCOC2OC(CO)C(OC(=O)/C=C/c3ccc(O)c(OC)c3)C(O[C@H]3O[C@@H](C)[C@H](O)[C@@H](O)[C@H]3O)C2O)cc1O` (some centres not stated), the activation was 1.88%.

`CN(C)c1ccnc2sc(C(=O)c3ccccc3)c(N)c12`: the activation was 15.9%.

(Values after PubChem BioAssay AID2796 (The Scripps Research Institute Molecular Screening Center, 2010).)
